In PubChem BioAssay AID1159580 (chemical genetic matrix, 2015):
“And” between values parts separate entries of the source, which are not always exact repeats. Equal entries are not always repeated. Screen size: about 5,500 compounds; about 2,000 (36%) were called active. Roughly 18% stayed inconclusive and do not appear here. Rule as the data show it: active = normalized growth mostly below about 0.91 (no sharp cut-off); inconclusive = no clear call, values can overlap the other calls; inactive = mostly above about 0.92. The list shows a part of the results.

Assay: chemical genetic growth profiling, strain panel (AID 1159580);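 also: tested at 20 µM; growth read once vehicle control cultures reached saturation at 30 °C; 1 = growth at the plate median or of vehicle wells; lower values mean less growth of the strain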
Conditions: S. cerevisiae deletion strains, growth OD

Measured: normalized growth

CO[C@]12C[C@@H](COC(=O)c3cncc(Br)c3)CN(C)[C@@H]1Cc1cn(C)c3cccc2c13
inactive: locus YAL013W, strain DEP1, active compounds read low 1.01 | locus YAL021C, strain ccr4, active compounds read low 0.973 | locus YAL026C, strain drs2, active compounds read low 1 | locus YAL030W, strain snc1, active compounds read low 1 | locus YBL061C, strain skt5, active compounds read low 0.996 | locus YBR009C, strain hhf1, active compounds read low 0.991 | locus YBR021W, strain FUR4, active compounds read low 0.913 | locus YBR023C, strain chs3, active compounds read low 0.979 | locus YBR171W, strain sec66, active compounds read low 0.983 | locus YBR229C, strain ROT2, active compounds read low 1 | locus YBR231C, strain swc5, active compounds read low 0.951 | locus YBR279W, strain paf1, active compounds read low 0.998 | locus YCL011C, strain gbp2, active compounds read low 0.983 | locus YCL016C, strain dcc1, active compounds read low 0.998 | locus YCL029C, strain bik1, active compounds read low 1.02 | locus YCL069W, strain vba3, active compounds read low 0.998 | locus YCR088W, strain abp1, active compounds read low 1 | locus YDL005C, strain med2, active compounds read low 0.979 | locus YDL035C, strain GPR1, active compounds read low 0.99 | locus YDL040C, strain nat1, active compounds read low 0.995 | locus YDL074C, strain BRE1, active compounds read low 0.978 | locus YDL101C, strain DUN1, active compounds read low 1.01 | locus YDL134C, strain PPH21, active compounds read low 0.995 | locus YDL185W, strain tfp1, active compounds read low 1 | locus YDL192W, strain arf1, active compounds read low 1.01 | locus YDR001C, strain nth1, active compounds read low 0.994 | locus YDR069C, strain doa4, active compounds read low 0.966 | locus YDR101C, strain arx1, active compounds read low 1 | locus YDR137W, strain rgp1, active compounds read low 1.12 | locus YDR150W, strain NUM1, active compounds read low 0.999 | locus YDR159W, strain sac3, active compounds read low 1.01 | locus YDR162C, strain NBP2, active compounds read low 1 | locus YDR195W, strain ref2 0.943 | locus YDR297W, strain sur2, active compounds read low 0.987 | locus YDR318W, strain mcm21, active compounds read low 1 | locus YDR334W, strain swr1, active compounds read low 1 | locus YDR335W, strain msn5, active compounds read low 0.986 | locus YDR388W, active compounds read low 1 | locus YDR392W, strain spt3, active compounds read low 0.93 | locus YDR502C, strain sam2, active compounds read low 1 | locus YEL003W, strain gim4, active compounds read low 0.988 | locus YEL037C, strain rad23, active compounds read low 0.995 | locus YEL061C, strain CIN8 (second series), active compounds read low 0.987 | locus YEL061C, strain CIN8, active compounds read low 0.997 | locus YER015W, strain faa2, active compounds read low 0.996 | locus YER016W, strain bim1, active compounds read low 1 | locus YER110C, active compounds read low 1.01 | locus YER111C, strain swi4, active compounds read low 1.01 | locus YER155C, strain BEM2 (second series), active compounds read low 0.912 | locus YER155C, strain BEM2, active compounds read low 0.998 | locus YER167W, strain BCK2, active compounds read low 1 | locus YFR010W, strain ubp6, active compounds read low 0.99 | locus YGL078C, strain dbp3, active compounds read low 1 | locus YGL086W, strain mad1, active compounds read low 1 | locus YGL167C, strain pmr1, active compounds read low 0.996 | locus YGL173C, strain kem1, active compounds read low 0.989 | locus YGL227W, strain vid30, active compounds read low 0.994 | locus YGL240W, strain doc1, active compounds read low 0.95 | locus YGL248W, strain PDE1, active compounds read low 1.01 | locus YGL253W, strain hxk2, active compounds read low 0.998 | locus YGR078C, strain PAC10, active compounds read low 0.974 | locus YGR135W, strain pre9, active compounds read low 0.993 | locus YGR229C, strain SMI1, active compounds read low 1 | locus YGR252W, strain gcn5, active compounds read low 0.869 | locus YHR013C, strain ard1, active compounds read low 1.02 | locus YHR027C, strain rpn1, active compounds read low 0.988 | locus YHR030C, strain SLT2, active compounds read low 1.01 and 0.979 | locus YHR079C, strain IRE1 (second series), active compounds read low 1.01 | locus YHR079C, strain IRE1, active compounds read low 0.957 | locus YHR094C, strain hxt1, active compounds read low 1 | locus YHR129C, strain ARP1, active compounds read low 1.02 | locus YHR142W, strain chs7, active compounds read low 1.01 | locus YHR200W, strain rpn10, active compounds read low 1 | locus YIL066C, strain RNR3, active compounds read low 1 | locus YIL073C, strain SPO22, active compounds read low 1 | locus YIL125W, strain kgd1, active compounds read low 1.01 | locus YIR030C, strain dcg1, active compounds read low 1.01 | locus YJL092W, strain hpr5, active compounds read low 1 | locus YJL095W, strain BCK1 (second series), active compounds read low 1 | locus YJL095W, strain BCK1, active compounds read low 0.996 and 0.967 | locus YJL115W, strain asf1, active compounds read low 0.991 | locus YJL129C, strain trk1, active compounds read low 0.982 | locus YJL134W, strain LCB3, active compounds read low 1 | locus YJL154C, strain vps35, active compounds read low 0.981 | locus YJL164C, strain tpk1, active compounds read low 0.997 | locus YJL166W, strain qcr8, active compounds read low 0.972 | locus YJL168C, strain set2, active compounds read low 1 | locus YJL187C, strain SWE1 (second series), active compounds read low 1.01 | locus YJL187C, strain SWE1, active compounds read low 0.996 | locus YJR043C, strain POL32, active compounds read low 1.01 | locus YJR066W, strain TOR1, active compounds read low 0.897
